# Reference: PubChem BioAssay
# Activity calls are given as the source filed them. Unless noted, no rule for the calls is given here.
# Assays:
# [1] = HepG2 liver cancer cell viability effects, profiling panel, resazurin fluorescence, 24 h, PK04 Diversity Set (AID 1172); conditions: higher = more signal
# [2] = basal S. cerevisiae growth modulation, no modifier, primary screen, OD600, strain BY4716, 24 h, basal condition (AID 1173); conditions: OD600, 24 h, higher = more signal, called active from +8 up or from −8 down
# [3] = MM1S myeloma cell viability, profiling panel, resazurin fluorescence, basal, 24 h, PK04 Diversity Set (AID 1174); conditions: higher = more signal, called active from +8 up or from −8 down;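 also: MM1S multiple myeloma cell line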
# [4] = biological target: Dihydroorotate dehydrogenase (quinone), mitochondrial (Plasmodium falciparum (isolate 3D7)) (UniProt Q08210); assay: PfDHODH enzyme inhibitors, primary screen, biochemical, C-terminal His tag, absorbance 600 nm (AID 1175); conditions: DCIP absorbance 600 nm, higher = more signal, called active from +8 up or from −8 down;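 also: recombinant parasite enzyme with a five histidine tag at its C terminus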
# [5] = P. aeruginosa biofilm formation inhibitors, primary screen, strain PAO1, LB-PBS medium, absorbance 600 nm (AID 1176); conditions: P. aeruginosa PAO1 growth/biofilm, A600, 12 h; higher = more signal
# [6] = S. cerevisiae RM11-1a growth modifiers, primary screen, strain RM11-1a, OD600, basal, 24 h (AID 1177); conditions: OD600, 24 h, higher = more signal, called active from +8 up or from −8 down;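 also: cultures grown under basal conditions with no added stressor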
# [7] = E. coli acrAB mutant growth effects, primary screen, E. coli filamentation inducers, strain DRC39, OD650, 24 h (AID 1178); conditions: higher = more signal, called active from +8 up or from −8 down;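 also: growth measured as culture turbidity by optical density at 650 nm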
# [8] = E. coli acrAB mutant growth effects, primary screen, E. coli filamentation inducers, strain DRC39, OD650, 48 h (AID 1179);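 also: screen aims at cell division blockers that make cells filament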; conditions: E. coli DRC39 delta-acrAB growth, higher = more signal, called active from +8 up or from −8 down
# [9] = RPMI8226 myeloma cell viability, profiling panel, resazurin fluorescence, basal, 24 h, PK04 Diversity Set (AID 1180); conditions: higher = more signal;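 also: RPMI8826 multiple myeloma cell line at 5000 cells per well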
# [10] = biological target: E3 ubiquitin-protein ligase XIAP (Homo sapiens) (UniProt P98170); assay: XIAP binders, primary screen, biophysical, small-molecule microarray, fluorescence 635 nm (AID 1181); conditions: small-molecule microarray binding, higher = more signal;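 also: score merges 667 nm emission and signal to noise over triplicate slides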
# [11] = tested on: XIP peptide (Xip251-270) binding; assay: small-molecule binders of XIP peptide, primary screen, biochemical, small-molecule microarray, fluorescence 635/667 nm, 0.1 µg/mL protein (AID 1182); conditions: fluorescent protein binding, 635 nm, higher = more signal, called active from +8 up or from −8 down
# XIP peptide (Xip251-270) = assay: small-molecule binders of XIP peptide, primary screen, biochemical, small-molecule microarray, fluorescence 635/667 nm, 0.5 µg/mL protein (AID 1183); conditions: small-molecule microarray binding, fluorescence 635 nm; higher = more signal
# [12] = Plasmodium falciparum growth inhibition, primary screen, strain 3D7, DAPI fluorescence, 100 nL (AID 1184);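 also: parasites grown inside human red blood cells in medium with human serum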; conditions: P. falciparum 3D7 growth, 3 d, higher = more signal
# [13] = biological target: Homeobox protein Hox-A13 (Mus musculus) (UniProt Q62424); assay: inhibitors of HoxA13-DNA binding, primary screen, biochemical, fluorescence polarization, labeled oligonucleotide (AID 1185); conditions: 15 min, higher = more signal, called active from +8 up or from −8 down
# [14] = inhibitors of hydroxyurea-induced Chk1 phosphorylation, primary screen, imaging, HeLa, phospho-Chk1 antibody, percent positive cells (AID 1186); conditions: hydroxyurea-induced phospho-Chk1 immunofluorescence imaging, higher = more signal
# [15] = inhibitors of hydroxyurea-induced Chk1 phosphorylation, primary screen, imaging, HeLa, phospho-Chk1 nuclear intensity (AID 1187); conditions: hydroxyurea-induced phospho-Chk1 immunofluorescence imaging, higher = more signal
# Chain of Dihydroorotate dehydrogenase (quinone), mitochondrial (Plasmodium falciparum (isolate 3D7)) (Q08210 whole entry, looked up): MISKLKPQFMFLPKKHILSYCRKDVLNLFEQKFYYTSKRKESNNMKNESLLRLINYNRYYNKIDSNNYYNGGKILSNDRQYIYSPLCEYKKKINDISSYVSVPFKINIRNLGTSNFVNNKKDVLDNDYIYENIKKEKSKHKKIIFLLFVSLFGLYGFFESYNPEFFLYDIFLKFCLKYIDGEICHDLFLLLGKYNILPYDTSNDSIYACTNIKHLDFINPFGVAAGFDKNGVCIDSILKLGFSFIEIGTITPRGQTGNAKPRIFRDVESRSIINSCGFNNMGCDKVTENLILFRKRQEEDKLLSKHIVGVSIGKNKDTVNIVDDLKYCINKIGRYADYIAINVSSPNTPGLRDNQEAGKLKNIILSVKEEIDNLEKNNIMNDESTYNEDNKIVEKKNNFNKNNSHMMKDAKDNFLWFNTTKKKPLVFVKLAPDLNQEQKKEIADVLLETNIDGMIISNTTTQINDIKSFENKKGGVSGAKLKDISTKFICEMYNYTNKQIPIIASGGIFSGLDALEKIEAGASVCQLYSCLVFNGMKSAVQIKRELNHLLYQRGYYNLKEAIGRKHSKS
# Chain of Homeobox protein Hox-A13 (Mus musculus) (Q62424 whole entry, looked up): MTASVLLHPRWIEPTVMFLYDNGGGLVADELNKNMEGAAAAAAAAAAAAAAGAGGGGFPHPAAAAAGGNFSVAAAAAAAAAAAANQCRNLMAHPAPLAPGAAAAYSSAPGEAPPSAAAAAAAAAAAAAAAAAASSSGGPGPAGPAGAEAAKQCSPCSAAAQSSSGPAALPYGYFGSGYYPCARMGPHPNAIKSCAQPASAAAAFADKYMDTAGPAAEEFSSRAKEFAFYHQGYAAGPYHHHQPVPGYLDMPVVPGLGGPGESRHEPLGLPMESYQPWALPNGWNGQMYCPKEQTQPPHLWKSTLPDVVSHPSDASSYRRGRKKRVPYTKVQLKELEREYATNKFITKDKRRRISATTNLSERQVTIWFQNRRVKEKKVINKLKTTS
# Chain of E3 ubiquitin-protein ligase XIAP (Homo sapiens) (P98170 whole entry, looked up): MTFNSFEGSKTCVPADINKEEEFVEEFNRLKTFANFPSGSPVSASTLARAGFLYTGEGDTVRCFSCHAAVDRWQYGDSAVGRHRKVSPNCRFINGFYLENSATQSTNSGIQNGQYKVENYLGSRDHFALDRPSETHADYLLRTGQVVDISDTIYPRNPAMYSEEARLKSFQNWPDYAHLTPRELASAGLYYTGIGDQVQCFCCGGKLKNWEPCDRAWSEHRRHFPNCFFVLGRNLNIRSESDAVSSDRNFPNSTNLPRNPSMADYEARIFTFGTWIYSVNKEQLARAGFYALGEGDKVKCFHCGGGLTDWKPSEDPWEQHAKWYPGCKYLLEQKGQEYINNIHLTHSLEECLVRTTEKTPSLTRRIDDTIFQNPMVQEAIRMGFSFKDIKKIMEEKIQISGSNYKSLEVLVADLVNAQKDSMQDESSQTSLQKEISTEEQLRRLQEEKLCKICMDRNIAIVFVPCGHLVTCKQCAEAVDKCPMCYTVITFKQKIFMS
SMILES,z-score [1],z-score [2],z-score [3],composite z-score [4],z-score [5],z-score [6],z-score [7],z-score [8],z-score [9],composite z-score [10],composite z-score [11],composite z-score (XIP peptide (Xip251-270)),z-score [12],z-score [13],z-score [14],z-score [15]
Cc1ccc(S(=O)(=O)N2[C@@H](c3ccccc3)C(C(=O)O)=C[C@H]2C(C)(C)C)cc1,-0.809,-0.535 (inactive),-0.912 (inactive),0.0392 (inactive),0.257 (inactive),-1.13 (inactive),-0.773 (inactive),-0.0408 (inactive),-2.03,-0.18,1.11 (inactive),0.792,-1.04,-5.12 (inactive),0.694 (inactive),0.0696 (inactive)
COc1ccc([Si](C)(C)[C@H]2[C@H](CCO)O[C@@]3(C(=O)N(Cc4ccccc4)c4ccc(NC(=O)[C@H](C)O)cc43)[C@@H]2C)cc1,-4.02,0.478 (inactive),-7.25 (inactive),1.18 (inactive),1.7 (inactive),4.58 (inactive),1.23 (inactive),0.723 (inactive),-5.45,0.0153,-0.0359 (inactive),-0.313,-2.6,-5.67 (inactive),-1.59 (inactive),-0.751 (inactive)
CCCCC(=C=CC[C@H](O)c1cccc(OCCO)c1)C[C@H](O)c1cc(Cl)cc(Cl)c1O,1.89,-2.65 (inactive),0.356 (inactive),0.189 (inactive),0.318 (inactive),0.275 (inactive),1.07 (inactive),0.923 (inactive),0.242,-0.206,0.878 (inactive),0.592,-1.16,-4.28 (inactive),-0.755 (inactive),0.0773 (inactive)
C=CC[C@H](OC(=O)Nc1ccc(SC)cc1)c1ccc(O)c(F)c1,-0.124,-15.5 (active),-0.868 (inactive),-1.32 (inactive),1.1 (inactive),-11 (active),0.332 (inactive),-0.343 (inactive),-1.54,0.0297,1.07 (inactive),-0.193,-0.249,-0.845 (inactive),0.355 (inactive),0.417 (inactive)
COC(=O)[C@H]1N=C(c2ccc(OCCCO)cc2)O[C@H]1c1ccccc1N=[N+]=[N-],0.249,-3.93 (inactive),-0.971 (inactive),0.556 (inactive),1.43 (inactive),0.682 (inactive),0.584 (inactive),-0.711 (inactive),0.464,-0.141,0.363 (inactive),0.75,-2.1,-4.13 (inactive),-0.0771 (inactive),0.193 (inactive)
C=CCC(OC(C)=O)[C@@H]1[C@@H](N(Cc2ccc(-c3ccccc3)cc2)C(=O)Cc2ccc(OC)cc2)c2cc(OCCCO)ccc2N1C(=O)c1ccc2ccccc2c1 (some centres undefined),-0.555,-0.562 (inactive),-0.536 (inactive),-0.804 (inactive),0.0914 (inactive),-1.21 (inactive),0.174 (inactive),-0.339 (inactive),0.186,0.202,-0.965 (inactive),-0.0698,-2.9,-1.72 (inactive),0.443 (inactive),0.209 (inactive)
O=C1C2C=CC(C(O)C3CC=CCC3)N(Nc3ccc([N+](=O)[O-])cc3)C2C(=O)N1c1ccccc1 (centres undefined),-0.681,-0.541 (inactive),-0.428 (inactive),0.354 (inactive),1.29 (inactive),-0.0935 (inactive),-0.544 (inactive),-0.861 (inactive),-0.617,0.26,0.524 (inactive),0.545,-0.627,-3.86 (inactive),0.691 (inactive),-0.101 (inactive)
C[C@]1(C(=O)NC2CC2)c2ccccc2C(=O)N(Cc2cc(F)cc(C(F)(F)F)c2)[C@H]1c1ccc(CO)cc1,1.53,0.411 (inactive),0.872 (inactive),0.712 (inactive),-0.646 (inactive),1.34 (inactive),0.425 (inactive),0.401 (inactive),1.04,0.195,0.431 (inactive),0.883,0.0713,-3.51 (inactive),0.361 (inactive),0.529 (inactive)
CCOC(=O)C1=CCC(c2cccn2C(=O)OC(C)(C)C)N(S(=O)(=O)c2ccc(C)cc2)C1 (centres undefined),0.573,-0.902 (inactive),-0.926 (inactive),0.068 (inactive),-0.144 (inactive),0.824 (inactive),-0.484 (inactive),0.605 (inactive),-0.538,0.177,0.153 (inactive),0.732,-1.62,0.323 (inactive),-1.06 (inactive),-1.18 (inactive)
CCOC(=O)C[C@H]1[C@H](OC(=O)c2cc3ccccc3oc2=O)[C@@H](NC(=O)Cc2ccc(OC)cc2)c2cc(OCCCO)ccc2N1C(=O)Cc1ccc(OC)cc1,1.04,-3.03 (inactive),1.26 (inactive),-0.317 (inactive),-0.234 (inactive),-1.01 (inactive),1.76 (inactive),0.248 (inactive),0.918,0.177,-0.0664 (inactive),0.0609,-0.912,-5.1 (inactive),0.212 (inactive),0.199 (inactive)
CC(C)C(=C=CC[C@H](O)c1cccc(OCCO)c1)C[C@H](O)c1ccccn1,1.91,0.589 (inactive),0.106 (inactive),-0.332 (inactive),0.625 (inactive),-0.69 (inactive),1.61 (inactive),1.5 (inactive),0.681,0.0436,0.549 (inactive),0.806,-0.991,-3.81 (inactive),-0.428 (inactive),0.321 (inactive)
CN1C(=O)C2C(C1=O)C1C=C(CCCO)C2C(C2CC2)N1C (centres undefined),-1.15,0.275 (inactive),-0.228 (inactive),-2.87 (inactive),-0.214 (inactive),-0.593 (inactive),0.796 (inactive),1.44 (inactive),-0.965,0.333,0.58 (inactive),0.591,0.119,-6.6 (inactive),-0.0182 (inactive),0.162 (inactive)
C[C@@]1([C@@H](NS(=O)(=O)c2cccc3cccnc23)c2ccc(-c3ccccc3)cc2)C[C@H]1C1CCCCC1,-0.901,0.944 (inactive),-2.58 (inactive),-0.554 (inactive),-0.0982 (inactive),0.368 (inactive),-0.893 (inactive),-0.882 (inactive),-0.678,0.553,0.648 (inactive),-0.209,-0.748,2.32 (inactive),1.42 (inactive),0.534 (inactive)
COCCOC(=O)N1C(=O)[C@@]2(c3cc(C#CCCO)ccc31)[C@H](C(=O)N1CCN(c3ncccn3)CC1)[C@H]1C(=O)O[C@H](c3ccccc3)[C@H](c3ccccc3)N1[C@@H]2c1ccc(OCCO)cc1,0.739,2.7 (inactive),-0.632 (inactive),-0.486 (inactive),1.17 (inactive),2.75 (inactive),-0.77 (inactive),-0.548 (inactive),0.555,0.0432,0.472 (inactive),0.838,-2.04,0.211 (inactive),-0.0621 (inactive),-0.0646 (inactive)
